High-throughput results: PubChem, several laboratories
pPAFAH inh: pPAFAH enzyme inhibitors, primary screen, biochemical, fluorescence polarization, human; Platelet-activating factor acetylhydrolase (Homo sapiens), Q13093; recombinant pPAFAH, FP-rhodamine probe fluorescence polarization; inhibition, % at 3.39 µM; hit rate 1.5% among 330,000; AID 463082, 2010;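 active = inhibition above the mean inhibition across the screen plus 3 SD, cut at about 25% in these data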;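 note: inhibitors block binding of the rhodamine activity-based probe so polarization drops; 0% = enzyme with DMSO and 100% = wells lacking pPAFAH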
Target sequence (Q13093 whole entry, looked up): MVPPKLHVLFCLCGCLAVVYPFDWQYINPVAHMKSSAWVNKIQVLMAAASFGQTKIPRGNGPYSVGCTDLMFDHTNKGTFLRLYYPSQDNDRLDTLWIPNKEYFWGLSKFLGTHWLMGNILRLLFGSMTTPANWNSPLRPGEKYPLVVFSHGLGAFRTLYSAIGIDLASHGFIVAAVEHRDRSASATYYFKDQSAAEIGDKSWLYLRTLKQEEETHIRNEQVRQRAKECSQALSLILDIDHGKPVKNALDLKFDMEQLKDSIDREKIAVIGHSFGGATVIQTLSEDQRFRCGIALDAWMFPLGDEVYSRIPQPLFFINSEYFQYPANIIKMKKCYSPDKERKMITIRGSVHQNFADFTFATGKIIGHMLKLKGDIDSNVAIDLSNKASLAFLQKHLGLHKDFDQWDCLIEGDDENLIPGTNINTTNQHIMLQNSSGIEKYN
PAFAH1B3 inh: PAFAH1B3 enzyme inhibitors, primary screen, biochemical, fluorescence polarization, human. recombinant PAFAH1B3, FP-rhodamine probe. inhibition, % at 3.39 µM. hit rate 0.28% among 340,000. AID 492972, 2010;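 active = inhibition above the screen-wide average of all tested compounds plus 3 SD, cut at about 25% in these data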;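 note: 0% = enzyme with DMSO only and 100% = wells lacking PAFAH1B3 protein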
Target sequence (Q15102 whole entry, looked up): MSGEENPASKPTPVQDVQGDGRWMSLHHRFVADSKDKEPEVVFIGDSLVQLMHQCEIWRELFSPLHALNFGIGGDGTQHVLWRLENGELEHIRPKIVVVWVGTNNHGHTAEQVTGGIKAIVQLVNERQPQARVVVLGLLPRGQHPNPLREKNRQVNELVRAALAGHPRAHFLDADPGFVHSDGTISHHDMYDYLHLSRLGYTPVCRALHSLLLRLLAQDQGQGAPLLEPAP
Pemphigus Ab inh: inhibitors of pemphigus antibody binding to DSG3, primary screen, biochemical, bead-based, flow cytometry, scFv-GFP | hit rate 0.48% among 310,000 | binding (percent of control), % at 10 µM | DSG3-coupled beads, scFv-anti-DSG3-GFP binding; stronger effect = lower value | Desmoglein-3 (Homo sapiens), P32926;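 active = binding more than 3 SD below its plate's average and above zero; inconclusive = below that plate limit but binding exactly zero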
PAFAH1B2 inh: PAFAH1B2 enzyme inhibitors, primary screen, biochemical, fluorescence polarization, human | AID 492953, 2010 | inhibition, % at 3.39 µM | hit rate 1.2% among 340,000 | Platelet-activating factor acetylhydrolase IB subunit alpha2 (Homo sapiens), P68402 | recombinant PAFAH1B2, FP-rhodamine activity probe;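 active = inhibition above the mean of all tested compounds plus 3 SD, cut at about 24% in these data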;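 note: 0% = enzyme with DMSO and 100% = wells lacking PAFAH1B2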
PAFAH2 FP inh: PAFAH2 enzyme inhibitors, primary screen, biochemical, fluorescence polarization, human; Platelet-activating factor acetylhydrolase 2, cytoplasmic (Homo sapiens), Q99487; recombinant PAFAH2, FP-rhodamine activity probe; inhibition, % at 3.39 µM; hit rate 0.99% among 340,000; AID 492956, 2010;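 active = inhibition above the mean over all tested compounds plus 3 SD, cut at about 30% in these data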;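 note: inhibitors block probe labeling of enzyme so polarization drops; 0% = enzyme with DMSO and 100% = wells lacking PAFAH2 protein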
PfM18AAP inh: PfM18AAP inhibitors, malaria aminopeptidase, primary screen, biochemical, QFRET, recombinant enzyme; AID 1822, 2009; M18 aspartyl aminopeptidase (Plasmodium falciparum 3D7); inhibition, % at 7.35 µM; hit rate 1.2% among 290,000; H-Glu-NHMec fluorogenic cleavage;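 active = inhibition above the campaign mean inhibition over all tested compounds plus 3 SD, cut at about 28% in these data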;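 note: 0% = plate median of test compound wells and 100% = 2 mM ZnCl2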
* hit, by the source's call. Rows were chosen to be rich in hits. Some 3.8% of all compounds tested hit in one or more screens of this group.

What do the screens show for `CCc1ccc(CN2CCN(c3ncccn3)CC2)cc1`?
pPAFAH inh: 0; PAFAH1B3 inh: 2; Pemphigus Ab inh: 102; PAFAH1B2 inh: -3; PAFAH2 FP inh: 5; PfM18AAP inh: 0

What do the screens show for `COc1cccc2c1OC1(N3CCOCC3)CCCCC1C2C[N+](=O)[O-]` (centres undefined)?
Pemphigus Ab inh: 105

Results for Cc1ccc(S(=O)(=O)/N=C2/C=C(Sc3ncn[nH]3)C(=O)c3ccccc32)c(C)c1 ?
pPAFAH inh: 6; PfM18AAP inh: 38*

What do the screens show for `O=c1oc(-c2ccccc2[N+](=O)[O-])nc2ccccc12`?
pPAFAH inh: 0; PAFAH1B3 inh: 3; Pemphigus Ab inh: 104; PAFAH1B2 inh: -2; PAFAH2 FP inh: 45*; PfM18AAP inh: 1

How did COc1ccccc1CCC(=O)Nc1ccc(S(=O)(=O)Nc2ncccn2)cc1 do in these assays?
Pemphigus Ab inh: 140

What do the screens show for `O=C(COC(=O)/C=C/c1cccc(Cl)c1)NC(=O)NCc1ccccc1`?
pPAFAH inh: -6; PAFAH1B3 inh: 3; Pemphigus Ab inh: 102; PAFAH1B2 inh: -2; PAFAH2 FP inh: -2

What do the screens show for `CSCCC(NC(=O)C1CCC(C)CC1)C(=O)OCC(=O)c1ccc(Cl)cc1` (centres undefined)?
pPAFAH inh: -3; PAFAH1B3 inh: -3; Pemphigus Ab inh: 3.8*; PAFAH1B2 inh: 4; PAFAH2 FP inh: 2; PfM18AAP inh: 2

How did CCOc1ccc(CN(C)CC(=O)Nc2cccc(S(=O)(=O)N(C)c3ccccc3)c2)cc1 do in these assays?
pPAFAH inh: 28*; PAFAH1B3 inh: 1; PAFAH1B2 inh: 1; PAFAH2 FP inh: -3; PfM18AAP inh: 1

Results for Cc1ccc(CNC(=O)CCOc2ccc(C(C)(C)C)cc2)cc1 ?
pPAFAH inh: 9; PAFAH1B3 inh: 0; PAFAH1B2 inh: 30*; PAFAH2 FP inh: -3; PfM18AAP inh: -13

What do the screens show for `O=C(Cn1c(=O)c2cccn2c2cccnc21)N1CCN(c2ccccc2F)CC1`?
pPAFAH inh: 7; PAFAH1B3 inh: 4; PAFAH1B2 inh: -4; PAFAH2 FP inh: 2; PfM18AAP inh: 2

What do the screens show for `CC1=NN(c2ccc(C)c(C)c2)C(=O)/C1=C\C=C\c1ccc([N+](=O)[O-])o1`?
pPAFAH inh: 25*; PAFAH1B3 inh: 2; Pemphigus Ab inh: 96; PAFAH1B2 inh: -3; PAFAH2 FP inh: 5; PfM18AAP inh: -11

What do the screens show for `Cc1ccc(-c2nc3ccccc3s2)cc1NC(=O)c1cc(-n2cnnc2)ccc1Cl`?
pPAFAH inh: -5; PAFAH1B3 inh: 1; Pemphigus Ab inh: 76*; PAFAH1B2 inh: -3; PAFAH2 FP inh: -6; PfM18AAP inh: -2

Results for N#CCCN(C(=O)CSc1nnc(-c2ccncc2)n1C1CC1)c1ccccc1 ?
pPAFAH inh: 2; PAFAH1B3 inh: 0; Pemphigus Ab inh: 103; PAFAH1B2 inh: 0; PAFAH2 FP inh: 2

Results for CCc1ccc(CN(C)Cc2nc(Cc3cccc(C(F)(F)F)c3)no2)nc1 ?
pPAFAH inh: 17; PAFAH1B3 inh: 13; Pemphigus Ab inh: 99; PAFAH1B2 inh: 5; PAFAH2 FP inh: 6; PfM18AAP inh: -12

Results for CCCNC(=O)C[C@@H]1C[C@@H]2c3cc(NS(=O)(=O)c4ccc(OC)cc4)ccc3O[C@@H]2[C@@H](CO)O1 ?
Pemphigus Ab inh: 105

What do the screens show for `Clc1ccc(Nc2ccc(Cl)nn2)cc1`?
pPAFAH inh: 1; Pemphigus Ab inh: 95; PfM18AAP inh: -11

What do the screens show for `O=C(NCCc1ccccc1Cl)c1cc(COc2ccc(F)cc2F)on1`?
pPAFAH inh: 3; PAFAH1B3 inh: -4; Pemphigus Ab inh: 107; PAFAH1B2 inh: 10; PAFAH2 FP inh: 3; PfM18AAP inh: 0

Results for COc1cccc(NC(=O)CN2C(=O)NC(CCc3ccccc3)C2=O)c1 (centres undefined) ?
pPAFAH inh: -1; PAFAH1B3 inh: 7; PAFAH1B2 inh: 3; PAFAH2 FP inh: -1

How did Cc1ccc(S(=O)(=O)N(CC(=O)N=Nc2c(O)[nH]c3ccccc23)c2cccc(C)c2)cc1 do in these assays?
pPAFAH inh: 0; PAFAH1B3 inh: 2; Pemphigus Ab inh: 85*; PAFAH1B2 inh: 2; PAFAH2 FP inh: -16; PfM18AAP inh: -5

What do the screens show for `COC(=O)c1sccc1NS(=O)(=O)c1ccccc1`?
pPAFAH inh: 3; PAFAH1B3 inh: 5; PAFAH1B2 inh: 2; PAFAH2 FP inh: 1; PfM18AAP inh: -4

Results for CCn1c2ccccc2c2cc(NC(=O)c3coc(=O)c(Br)c3)ccc21 ?
pPAFAH inh: 10; PfM18AAP inh: -3

Results for O=C1CCCC2=C1Sc1ccc(Cl)cc1N2 ?
pPAFAH inh: 11; PAFAH1B3 inh: 5; Pemphigus Ab inh: 101; PAFAH1B2 inh: 7; PAFAH2 FP inh: -1; PfM18AAP inh: 30*

What do the screens show for `CCOc1cc(C(=O)OCc2cccc(OC)c2OC)ccc1OCC(=O)N1CCOCC1`?
pPAFAH inh: 32*; PAFAH1B3 inh: -7; Pemphigus Ab inh: 105; PAFAH1B2 inh: 1; PAFAH2 FP inh: 3

What do the screens show for `COc1ccccc1/C=C1\S/C(=N/NC(=O)c2cccc(Br)c2)NC1=O`?
pPAFAH inh: 17; PAFAH1B3 inh: 15; PAFAH1B2 inh: 17; PAFAH2 FP inh: 41*; PfM18AAP inh: 3

Results for O=C(NNC(=O)c1ccc2c(c1)OCO2)NC1CCCCC1 ?
pPAFAH inh: -4; PAFAH1B3 inh: 0; Pemphigus Ab inh: 101; PAFAH1B2 inh: 1; PAFAH2 FP inh: 3; PfM18AAP inh: 30*

What do the screens show for `O=S(=O)(c1ccc(NC(=S)N2CCN(c3ccccc3F)CC2)cc1)N1CCOCC1`?
pPAFAH inh: 2; PAFAH1B3 inh: -4; Pemphigus Ab inh: 95; PAFAH1B2 inh: 3; PAFAH2 FP inh: 6; PfM18AAP inh: 1

Results for Cc1cccc(-c2nc3sc(C)cc3c(=O)o2)c1 ?
pPAFAH inh: 33*; PAFAH1B3 inh: -6; Pemphigus Ab inh: 110; PAFAH1B2 inh: -5; PAFAH2 FP inh: 74*; PfM18AAP inh: 2

How did Cc1ccc(NC(=S)NNC(=O)c2ccc(N3CCOCC3)c([N+](=O)[O-])c2)cc1C do in these assays?
pPAFAH inh: 26*; PAFAH1B3 inh: 14; Pemphigus Ab inh: 92; PAFAH1B2 inh: 4; PAFAH2 FP inh: 12; PfM18AAP inh: 7
